The full list was thinned out, with hits kept by preference.
D1 mod = allosteric modulators of human D1 dopamine receptor; P21728; HEK293 D1, CRE-luciferase, dopamine EC30 potentiation; actives deviate in either direction; B-score at 10 µM; 58,000 compounds, 5.9% hits; AID 641;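 active = luminescence count or its row- and column-corrected plate score outside the 99.7% band of the plate's sample wells, on either side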
EphB4 ephrin blk = antagonists of human EphB4-ephrin-B2 interaction | P54760 | inhibition, % at 7 µM | 97,000 compounds, 0.15% hits | EphB4 LBD / TNYL-RAW-Alexa532 peptide, fluorescence polarization;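 active = inhibition above the screen-wide mean inhibition plus 3 SD, cut at about 15% in these data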;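 note: 0% = DMSO wells and 100% = excess unlabeled TNYL-RAW peptide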
DAT uptake mod = modulates human dopamine transporter uptake under cocaine. Q01959. B-score at 10 µM. 110,000 compounds, 1.3% hits. AID 449768. LLC-PK1 hDAT cells, [14C]-dopamine uptake with cocaine IC80; actives deviate in either direction;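 active = Z score or B-score, a plate-position-corrected score, falls beyond the plate's 99.7% confidence bounds, in either direction; inactive = both scores lie inside the 99.7% bounds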;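 note: scored against the spread of the other compound wells on the same plate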
Target sequence (Q01959 whole entry, looked up): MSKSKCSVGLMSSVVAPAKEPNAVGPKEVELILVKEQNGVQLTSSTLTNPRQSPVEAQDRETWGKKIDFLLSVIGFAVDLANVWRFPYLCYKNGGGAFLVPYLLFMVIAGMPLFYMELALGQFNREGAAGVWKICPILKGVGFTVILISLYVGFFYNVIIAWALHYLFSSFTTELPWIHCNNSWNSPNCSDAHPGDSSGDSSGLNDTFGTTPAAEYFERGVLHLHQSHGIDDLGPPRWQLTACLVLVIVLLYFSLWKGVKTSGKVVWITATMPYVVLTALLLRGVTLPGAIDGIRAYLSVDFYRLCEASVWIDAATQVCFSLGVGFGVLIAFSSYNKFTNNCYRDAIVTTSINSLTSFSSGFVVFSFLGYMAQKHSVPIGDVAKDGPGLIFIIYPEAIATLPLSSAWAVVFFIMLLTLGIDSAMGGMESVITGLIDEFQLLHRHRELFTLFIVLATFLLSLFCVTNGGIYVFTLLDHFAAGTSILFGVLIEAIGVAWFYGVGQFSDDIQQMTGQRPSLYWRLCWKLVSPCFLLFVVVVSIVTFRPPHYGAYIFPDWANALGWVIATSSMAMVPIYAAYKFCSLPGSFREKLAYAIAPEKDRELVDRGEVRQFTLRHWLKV
D1 PAM confirm = D1 receptor (human) allosteric modulation, confirmed; shares compounds with D1 mod; 2,200 compounds, 88% hits; HEK293 D1 CRE-luciferase, dopamine EC30 potentiation; hits give high values; luminescence at 10 µM; AID 642;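 active = luminescence in either of two replicates above the same-plate mean plus 3 SD of the low-dose dopamine control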
D1 ag no DA = secondary test of D1 modulators: activity without dopamine. shares compounds with D1 mod. HEK293 D1 CRE-luciferase, luminescence, no dopamine; hits give high values. luminescence at 10 µM. 1,900 compounds, 0.8% hits. AID 646; in the data active = luminescence above about 3900
Isoprot counter = alters isoproterenol CRE-luciferase response in HEK293 cells; shares compounds with D1 mod; HEK293 D1 CRE-luciferase, isoproterenol EC30 counter-screen; calls only at 10 µM; 2,200 compounds, 63% hits;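 active = luminescence in either replicate above plate mean of wells with a partly effective reference agonist dose plus 3 SD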;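 note: isoproterenol raises cAMP through native beta-adrenoceptor Gs so signal bypasses D1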
Starred values were filed as active, the others as inactive; i = inactive; · = not tested or not shown; + = active, no number.

SMILES	D1 mod	EphB4 ephrin blk	DAT uptake mod	D1 PAM confirm	D1 ag no DA	Isoprot counter
CCCOc1ccccc1NC(=O)c1ccc(N)cc1	3*	1.4	0.665	7556*	1560	i
c1ccc(CCc2nn3c(C4COc5ccccc5O4)nnc3s2)cc1 (stereo unspecified)	-0.0759	-0.9	-0.374	·	·	·
CCOc1cc(C2CC(=O)NC(SCC)=C2C#N)ccc1O (stereo unspecified)	4.52*	1.8	-0.364	6316*	1704	i
c1ccc(Cc2nn3c(C4COc5ccccc5O4)nnc3s2)cc1 (stereo unspecified)	5.95*	6.4	-0.0491	14652*	1492	+
Cc1c(O)ccoc1=O	·	·	-1.09	·	·	·
O=c1c2ccccc2sc2nc(C3CCCCC3)n(Cc3ccco3)c(=O)c12	3.33	·	·	·	·	·
Cc1cc(C)n(Cc2ccc(NC(=O)c3c([N+](=O)[O-])c(C)nn3C)cc2)n1	·	6.6	0.0953	·	·	·
CCCCCCCCCCC[C@@H](C[C@@H]1OC(=O)[C@H]1CCCCCC)OC(=O)[C@H](CC(C)C)NC=O	·	·	-1.48	·	·	·
Cc1cccc(-c2noc(CCCC(=O)N3CCOCC3)n2)c1	·	-2.4	-0.169	·	·	·
C#CCOCCOCCOCCNc1nc(N2CCN(C(=O)Cn3cc(CC(C)O)nn3)CC2)nc(N2CCN(C(=O)[C@H](C)n3cc(CCCN=C(N)N)nn3)CC2)n1 (stereo partly specified)	·	·	-0.687	·	·	·
CC(C)CC1(C)NC(=O)NC1=O (stereo unspecified)	2.99*	-7.4	-0.454	6352	1712	i
O=C(O)C[C@H]1c2ccc(C(F)(F)F)cc2S(=O)(=O)N1C1CCCCC1	·	·	-1.51	·	·	·
COc1ccc(C(=O)N(C(C)C)C(C)C)c(OC)c1	·	0.9	0.529	·	·	·
O=C(Nc1ccccc1C(=O)O)c1cncc(Br)c1	·	3.1	2.32	·	·	·
Cc1ccc(-c2c(C)n([O-])c3c([n+]2=O)CCCC3)o1	·	7.4	0.619	·	·	·
CCOC(=O)c1ccc2nc(NC(=O)C(C)C)sc2c1	5.38*	·	0.551	7532	1532	i
O=C(O)c1cc2ccccc2n1-c1ccccc1	·	·	-1.05	·	·	·
Cc1cccc(C)c1Nc1nnc(SCc2cc([N+](=O)[O-])cc3c2OCOC3)s1	·	3.0	-0.566	·	·	·
CC/C(=C\C(=O)c1cccnc1)Nc1ccc(C)c(C)c1	0.0388	-5.2	1.22	·	·	·
COC(=O)C1=CNC=C(C(=O)OC)C1c1ccc(C(=O)OC)cc1	0.615	·	-0.474	·	·	·
O=C(CN(Cc1ccccc1Cl)C(=O)c1ccc(CN2CCOCC2)o1)NCC1CCCO1 (stereo unspecified)	·	2.7	1.35	·	·	·
CC(C)Cn1c(=O)c(C(=O)Nc2ccncc2)c(O)c2ccccc21	3.39	·	·	·	·	·
Cn1c(=O)[nH]c(=O)c2c1nc(SCC(=O)O)n2CCc1ccccc1	0.975	-2.0	0.495	·	·	·
Cc1cccc(-c2nnc3n2N=C(c2ccccc2)CS3)c1	15.5*	-0.4	0.436	3880	1728	+
CCC(C)NC(=O)c1ccccc1NC(=O)c1ccc(CSc2ccc(C)cc2)cc1 (stereo unspecified)	·	-3.1	0.0294	·	·	·
SMILES	D1 mod	EphB4 ephrin blk	DAT uptake mod	D1 PAM confirm	D1 ag no DA	Isoprot counter
N#Cc1ccccc1Cn1c(=O)n(Cc2ccc(C(=O)NCc3ccco3)cc2)c(=O)c2sccc21	15.7*	·	0.37	10644*	1632	+
CCn1c(CNC(=O)COc2ccc(C(C)C)cc2)nnc1SCC(=O)Nc1ccccc1F	·	1.4	-0.144	·	·	·
Cc1cc(C(F)F)n2ncc(C(=O)NC3CCCCCC3)c2n1	6.33*	-0.7	-1.15	10720*	1544	+
CO/N=C(/CNC(=O)c1ccc(F)cc1)c1ccc(Cl)cc1	·	10.4	·	·	·	·
O=C(CCC1CCCC1)NC1CCCCC1	·	3.6	2.75	·	·	·
CC1CCCN(c2nc3c(c(=O)[nH]c(=O)n3C)n2Cc2ccccc2Cl)C1 (stereo unspecified)	4.53*	-2.5	0.333	12012*	·	+
CCCCN(C)C(=O)c1coc(=O)c2ccccc12	3.06*	-1.8	0.0088	5824	·	i
COc1ccc(-c2nnc(SCC(=O)Nc3ncc(C)s3)n2-c2ccccc2)cc1OC	3.65*	-12.6	1.27	11512*	1492	+
COc1cccc(Cn2nnc(C(=O)NCc3ccccc3Cl)c2N)c1	6.78*	0.3	0.429	16056*	1908	+
CN(C)c1ccc(C(CC(=O)O)NC(=O)c2ccc(Cl)cc2)cc1 (stereo unspecified)	18.3*	-5.1	0.133	5248	·	i
Cc1ccc(Cn2nnc3c(=O)[nH]c(C4CCN(S(=O)(=O)c5cc(C)ccc5C)CC4)nc32)cc1	1.83	-1.1	0.62	·	·	·
CCCNc1nc2c(c(=O)[nH]c(=O)n2C)n1CCc1ccccc1	3.13*	·	0.0755	8752*	1684	i
CC(C)(C)[C@H]1C=C(C(N)=O)O[C@@H](OCCCCO)C1	·	·	-0.621	·	·	·
N#C/C(=C\c1cc(Cl)cc(Cl)c1O)C(=O)NC1CCCCC1	·	7.5	-0.0869	·	·	·
Cc1cc(NC(=O)CSc2ccc(-c3ccccc3)nn2)no1	·	10.2	·	·	·	·
COc1ccc2c(CC(=O)OCC(=O)NC(=O)c3cccn3C)coc2c1	·	9.3	0.284	·	·	·
CCOC(=O)c1sc2nc(N3CCCC3)c3c(c2c1N)CC(C)(C)OC3	12.7*	-0.6	0.305	21232*	1888	+
COc1ccc(-c2nnc3n2N=C(C)CS3)cc1OC	-2	-2.4	-0.848	·	·	·
c1ccc2c(c1)nc(N1CCOCC1)c1nncn12	·	0.3	·	·	·	·
CCOC(=O)Cc1nnc(NC(=O)c2ccccc2OC)s1	-0.728	-0.5	-0.0915	·	·	·
Cc1cc2c(cc(C(=O)OCC(=O)NCc3cccs3)n2C(C)C)o1	10.5*	-2.4	-0.382	7700*	1632	+
CCOc1cc(CNC(C)C)c(Cl)cc1OCC(=O)NCCc1ccccc1	·	0.0	-1.53	·	·	·
COc1ccc(S(=O)(=O)N2CCCC(C(=O)NC3CCCCC3)C2)cc1 (stereo unspecified)	0.0171	2.6	-0.387	·	·	·
CC(C)(C)C1CCc2c(sc(NC(=O)c3cccs3)c2C(=O)N2CCCCC2)C1 (stereo unspecified)	·	-1.1	-0.663	·	·	·
CCOCCn1c(CN2CCN(c3cccc(Cl)c3)CC2)nc2c1c(=O)n(C)c(=O)n2C	0.264	3.6	1.07	·	·	·
SMILES	D1 mod	EphB4 ephrin blk	DAT uptake mod	D1 PAM confirm	D1 ag no DA	Isoprot counter
Cn1c(=O)c2c(SCc3ccccc3)nc(-c3ccco3)nc2n(C)c1=O	3.25*	·	-0.000937	12880*	1832	i
Cc1ccc(N(C(=O)Cn2nnc(-c3ccc(F)cc3)n2)C(CC(C)C)C(=O)NCC2CCCO2)cc1 (stereo unspecified)	·	-5.9	-0.211	·	·	·
COC(=O)c1c(N)c(C#N)c2n1CCCCC2	3.82*	2.0	-0.774	7512*	·	i
OCCn1nc2c3ccccc3nc-2n(-c2ccccc2)c1=S	5.86*	0.9	-7.2*	7812*	1556	i
CCOc1ccc(C2C(C#N)=C(N)SC(N)=C2C#N)cc1OCC	5.43*	·	-0.0116	13032*	1560	+
Cc1ccc(N2CCN(/N=C/c3sccc3C)CC2)cc1	·	-2.0	1.08	·	·	·
CCC1C(=O)Nc2nc(-c3ccccc3)c(-c3ccccc3)n2N=C1C (stereo unspecified)	·	-4.1	0.192	·	·	·
c1ccc(C2=Nn3c(nnc3-c3cccnc3)SC2)cc1	4.89*	-0.2	-0.947	11260*	1752	i
COc1ccc(N/C=C2\CCOC2=O)cc1	3.16*	·	-0.896	4948	1600	i
